# Results filed as inconclusive are left out. Entries that show only a call come without a potency. Unmarked numbers belong to inactive results. Active and inactive are the calls of the source. Calls follow the shape of the full dose curve.
# Target: Thyrotropin receptor (Homo sapiens) (UniProt P16473)
# Assay: qHTS assay to identify small molecule agonists of the thyroid stimulating hormone receptor (TSHR) signaling pathway (AID 1224843); also: nearly all actives have a fitted effect of over 45% in size
# Conditions: TSHR-HEK293 cells, cAMP HTRF, agonist mode, 30 min; series mostly up to 92.4 µM
# Description: National Center for Advancing Translational Sciences [NCATS]
# NIH Chemical Genomics Center [NCGC]
# U.S. Environmental Protection Agency [EPA]
# National Institutes of Environmental Health Sciences [NIEHS]
# National Toxicology Program [NTP]
# U.S. Food and Drug Administration [FDA]
# TSHR is the receptor for thyrotropin (thyroid stimulating hormone or TSH), a member of the glycoprotein hormone family. TSH is released by the anterior pituitary gland and is the main regulator of thyroid gland growth and development. Upon binding circulating thyrotropin, a G-protein signal cascade activates adenylyl cyclase and […] cAMP concentration is increased. cAMP is a key second messenger involved extensively in cellular signal transduction pathways associated with the majority of G-protein coupled receptors (GPCRs). The activation of these GPCRs by neurotransmitters, lipids, nucleotides, peptides and hormones results in the activation or the inhibition of plasma membrane-bound adenylate cyclase through heterotrimeric G-proteins. A cell-based TSHR assay was used to screen the Tox21 10K library for compounds that can modulate TSHR in agonist mode.
# Tox21 Assay Protocol Summary:
# TSHR-Hek293 cells were dispensed at 800 cells/4uL/well in 1536-well white plates using a Multidrop dispenser. […] The plates were incubated at room temperature for 30 min. 2.5 ul/well of cAMP-d2 and 2.5ul/well of anti-cAMP-cryptate was added respectively into the assay plates using a Flying Reagent Dispenser. After 1 hr incubation at room temperature, the fluorescence intensity in the plates was measured using an Envision plate reader. Each test compound was measured at 15 concentrations and in triplicates.
# Potency is read from the fitted curve at half-maximal effect.
# Sequence of Thyrotropin receptor (Homo sapiens) (P16473 whole entry, looked up): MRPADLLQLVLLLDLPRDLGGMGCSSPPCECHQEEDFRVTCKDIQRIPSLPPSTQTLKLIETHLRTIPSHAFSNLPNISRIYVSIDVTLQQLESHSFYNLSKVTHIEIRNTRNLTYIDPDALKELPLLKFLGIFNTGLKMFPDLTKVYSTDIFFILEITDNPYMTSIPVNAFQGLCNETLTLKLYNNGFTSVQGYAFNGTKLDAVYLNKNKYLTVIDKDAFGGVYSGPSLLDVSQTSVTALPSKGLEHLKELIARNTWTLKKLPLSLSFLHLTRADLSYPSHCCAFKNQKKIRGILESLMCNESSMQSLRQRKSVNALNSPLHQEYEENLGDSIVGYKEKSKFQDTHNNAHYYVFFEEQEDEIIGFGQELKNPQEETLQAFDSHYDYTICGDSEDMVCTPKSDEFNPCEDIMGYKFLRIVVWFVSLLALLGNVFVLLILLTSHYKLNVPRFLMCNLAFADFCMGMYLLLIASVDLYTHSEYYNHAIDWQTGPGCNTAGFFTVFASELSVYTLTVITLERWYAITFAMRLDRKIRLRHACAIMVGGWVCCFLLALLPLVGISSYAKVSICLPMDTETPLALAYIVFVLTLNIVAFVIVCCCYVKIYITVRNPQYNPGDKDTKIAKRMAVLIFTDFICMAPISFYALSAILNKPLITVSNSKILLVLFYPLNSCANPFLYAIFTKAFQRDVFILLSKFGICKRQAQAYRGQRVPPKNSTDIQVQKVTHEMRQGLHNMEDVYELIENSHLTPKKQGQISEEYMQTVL
SMILES,activation,Potency
Brc1c(Br)c(Br)c(Oc2c(Br)c(Br)c(Br)c(Br)c2Br)c(Br)c1Br,-5.88% [at 19 µM],–
N#Cc1ccc(O)cc1,–,inactive
CC(C)C(=O)Cl,–,inactive
Nc1ccc(Cc2ccc(N)c(Cl)c2)cc1Cl,–,inactive
C=COCCCl,–,inactive
C[C@]12CC[C@H](O)C[C@H]1CC[C@@H]1[C@@H]2C[C@@H](O)[C@]2(C)[C@@H](C3=CC(=O)OC3)CC[C@]12O,–,inactive
COP(=O)(OC)SCn1c(=O)oc2cc(Cl)cnc21,–,24.3 µM (active)
O=C(O)COc1nc(Cl)c(Cl)cc1Cl,–,inactive
Cc1cc(C)cc(OP(=O)(Oc2cc(C)cc(C)c2)Oc2cc(C)cc(C)c2)c1,–,inactive
O=C(O)c1cc[c]([Hg][Cl])cc1,–,15.4 µM (active)
CCCCCCCCCCCCBr,–,inactive
Clc1ccc(C(Cl)(Cl)Cl)c(Cl)c1,–,inactive
O=C(O)C1C2CCC(O2)C1C(=O)O (stereo not given),–,inactive
COS(=O)(=O)c1ccc(C)cc1,–,inactive
ClC(Cl)=C(Cl)Cl,–,inactive
ClC1=C(Cl)[C@]2(Cl)[C@H]3[C@H]([C@H]4C=C[C@H]3C4)[C@@]1(Cl)C2(Cl)Cl,–,9.69 µM (active)
Cc1ccc(OP(=O)(Oc2ccccc2)Oc2ccccc2)cc1,–,15.6 µM (active)
C[C@H]1O[C@@H](O[C@H]2[C@@H](O)C[C@H](O[C@H]3[C@@H](O)C[C@H](O[C@H]4CC[C@@]5(C)[C@H](CC[C@@H]6[C@@H]5CC[C@]5(C)[C@@H](C7=CC(=O)OC7)CC[C@]65O)C4)O[C@@H]3C)O[C@@H]2C)C[C@H](O)[C@@H]1O,–,inactive
CN(CCCC(=O)c1cccnc1)N=O,–,inactive
C=CCOC(N)=O,–,inactive

SMILES,activation,Potency
OC(Cc1ccccc1Cl)(Cn1cncn1)C1(Cl)CC1 (stereo not given),–,inactive
Clc1ccc(-c2ccc(Cl)c(Cl)c2Cl)c(Cl)c1Cl,–,inactive
Cn1[nH]nnc1=S,–,inactive
CC(C)CC(C)N (stereo not given),–,inactive
C[CH2][Hg][N]1C(=O)C2C(C1=O)C1(Cl)C(Cl)=C(Cl)C2(Cl)C1(Cl)Cl (stereo not given),-16.4% [at 19 µM],–
Oc1ccc(C2(c3ccc(O)cc3)c3ccccc3-c3ccccc32)cc1,–,54.5 µM (active)
CCC[CH2][Sn]([CH2]CCC)([CH2]CCC)[O]C(=O)c1ccccc1,–,inactive
Clc1ccc(CSC(Cn2ccnc2)c2ccc(Cl)cc2Cl)cc1 (stereo not given),–,inactive
ClCc1ccc(Cl)cc1Cl,–,inactive
CCOC(=O)c1ccccc1S(=O)(=O)NC(=O)Nc1nc(Cl)cc(OC)n1,–,inactive
O=CC(Br)(Br)Br,–,30.5 µM (active)
C[As+](C)(C)CC(=O)[O-],–,inactive
CC(C)CCCCCCCOP(=O)(Oc1ccccc1)Oc1ccccc1,–,24.5 µM (active)
SCc1ccco1,–,inactive
O=C(Cl)c1ccc(Cl)cc1,–,inactive
CC(=O)C(Cl)(Cl)Cl,–,inactive
c1ccc2c(c1)OCC(C1=NCCN1)O2 (stereo not given),–,15 µM (active)
N#CC(Cl)Cl,–,inactive
CC(C)OS(C)(=O)=O,–,inactive
CN(C)CCc1c[nH]c2ccc(O)cc12,–,inactive

# — PubChem BioAssay (Tox21)
